# A selection: hits, their analogues and other compounds. The true share with any hit is near 7.2%.
# Marburg entry inh: Marburg virus entry inhibition | hit rate 1.8% among 300,000 | Potency, µM (titrated, usually from 37.8 µM), without a hit: top-dose activity change, negative = inhibition, usual class: inhibitors | Marburg virus pseudotyped entry inhibition, cell reporter | AID 540276; calls by dose curve; tested in HEK293 cells
# RE007 growth inh: less growth of the S. pombe RE007 Vpr strain; S. pombe RE007 Vpr strain, BacTiter-Glo ATP luminescence, 24 h; Potency, µM (top dose mostly 92.2 µM), for inactives: at the top dose activity change, negative = less growth, usual class: inhibitors; hit rate 0.21% among 360,000; AID 651644; active = well fitted falling curve with a large enough effect; inconclusive = small, poorly fitted or top-dose-only effect; inactive = no such curve, though single readings can be large or run the other way; also: nearly all actives have a fitted effect of over 50% in size
#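 Fission yeast strain RE007, carrying one chromosomally integrated HIV-1 vpr copy, was seeded at OD 0.01 in PMG+AL medium with 23 nL pinned compound. After 24 h at 30 °C and 99% humidity, viability was read by BacTiter-Glo luminescence.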
# Lassa entry inh: Lassa virus entry inhibition. Lassa virus pseudotype entry inhibition, cell reporter. hit rate 1.2% among 300,000. Potency, µM (series often up to 37.9 µM), for the others: at the highest dose activity change, negative = inhibition, hits mostly inhibitors; calls by dose curve; tested in HEK293 cells; also: nearly all actives have a fitted effect of over 50% in size
# Sm TGR inh: inhibitors of Schistosoma mansoni thioredoxin glutathione reductase; Q962Y6; purified TGR, DTNB reduction, TNB absorbance 405 nm; Potency, µM (titrated, usually from 114 µM), for inactives: at the highest dose activity change, negative = inhibition, usual class: inhibitors; hit rate 3% among 360,000; also: nearly all actives have a fitted effect of over 60% in size
#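 Kinetic colorimetric format: TGR-catalysed, NADPH-driven DTNB reduction monitored via TNB absorbance. Enzyme dispensed at 20 nM; compound exposure 15 min at room temperature before reaction start.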
# HCV inhibitor: blocks hepatitis C virus; AID 651820; Huh7.5.1 HCVcc-Cre infection, luciferase reporter, 44 h; hit rate 3.4% among 340,000; Potency, µM (top dose mostly 41.8 µM), without a hit: at the highest dose activity change, negative = inhibition, usual class: inhibitors
#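 Seed cells (1,000/well) for 4 h; treat with compound and infect with HCVcc-Cre, moi about 0.5. Incubate 44 h, then detect luciferase activity.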
# FMDV antiviral: antivirals against foot and mouth disease virus; FMDV antiviral cell-based qHTS; Potency, µM (titrated, usually from 57.9 µM), for inactives: top-dose activity change, negative = inhibition, most hits filed as inhibitors; hit rate 1.2% among 410,000; calls by dose curve; tested in HEK293T cells; also: read-out not given here; nearly all actives have a fitted effect of over 45% in size
# * hit, by the source's call; ? = inconclusive; . = no result shown; ! = not active in a repeat; [ ] = remark or other dose. Unless noted, calls follow the shape of the dose curve; as a rule, active = well fitted curve in the direction sought with a large enough effect; inconclusive = small, poorly fitted or top-dose-only effect, or another doubt; inactive = no such curve, though single readings can be large; an effect the other way counts as inactive or inconclusive. % is scaled to controls: 0 for no effect and ±100 for the full control effect; potency is read from the fitted curve at half-maximal effect.
SMILES,Marburg entry inh,RE007 growth inh,Lassa entry inh,Sm TGR inh,HCV inhibitor,FMDV antiviral
CS(=O)(=O)N(Cc1ccccc1)c1ccc(C(=O)N2CCN(c3cccc(Cl)c3)CC2)cc1,13µM*,-3%,?,-7%,8.9µM*,?
CC(C)=CCC/C(C)=C/CO/N=C1\C[C@@H](O)[C@@H](O)[C@@H]2[C@@H]3C(=O)N(Cc4ccc5c(c4)OCO5)C(=O)[C@@H]3CC[C@@H]12,-17%[14.2 µM],.,.,.,.,.
O=c1cc(N2CCCCC2)c(-c2ccccc2)nn1Cc1ccccc1Cl,?,29%,?,17%,?,40µM*
COC(=O)c1ccccc1NC(=O)c1ccc(COc2cccc3ccccc23)o1,-1%,-6%,0%,56µM*,-16%,13%
COC(=O)[C@@]1(C)[C@H]2C(=O)N(C)C(=O)[C@H]2[C@H]2CN=C(SCc3ccc(C#N)cc3)N21,.,2%,.,.,0.56µM*,-5%
CC(C)(C)c1cccc(/C=N\O)c1O,0%,.,.,.,.,.
O=C(CCS(=O)(=O)Cc1ccccc1)N1CCN(c2ccc([N+](=O)[O-])cc2)CC1,?,-2%,-15%[46.1 µM],25µM*,-24%,?
O=S(=O)(c1ccccc1)c1ncc(C(F)(F)F)cc1Cl,?,-7%,?,4µM*,?,11µM*
COc1cc(CN2CCCC(n3cc(C(=O)N4CCCC4)nn3)C2)cc(OC)c1 (stereo unspecified),.,.,.,.,.,-9%
CN1CCN(c2ccc(Cl)cc2NC(=O)CCN2C(=O)c3ccccc3C2=O)CC1,.,-14%,.,40µM*,-11%,-6%
COCCn1c(=NC(=O)CCS(=O)(=O)c2ccccc2)sc2ccccc21,-18%,13%,-25%,.,?,?
S=C(Nc1ccc(Oc2ccccc2)cc1)N1CCOCC1,-2%,0%,-19%,-6%,-24%,34%
Cc1ccc(-c2noc(C3CCCN(C(=O)c4ccccc4Br)C3)n2)o1 (stereo unspecified),?,3%,?,?,-19%,52%
O=C(Nc1ccc2oc(-c3ccccc3)nc2c1)c1cccs1,1%[46.1 µM],-11%,9%,0%,?,18%
COc1ccc(OC)c(NS(=O)(=O)c2ccc(-c3cc(C)no3)s2)c1,.,.,?,-6%,.,-16%
COc1ccc2c(CNCCc3cccs3)c(C(=O)O)n(Cc3ccc(F)cc3Cl)c2c1,.,.,?,-2%,.,?
CCN(CC)S(=O)(=O)c1ccc(C)c(NC(=S)N2CCN(Cc3ccc4c(c3)OCO4)CC2)c1,?,2%,?,1%,6.3µM*,20µM*
COc1ccc(OC)c(C2NC(=O)NC(C)=C2C(=O)Nc2ccc(F)cc2)c1 (stereo unspecified),7%[46.1 µM],.,-12%[46.1 µM],-1%,.,4%
COc1ccc(N2C(=O)CC(Cc3ccccc3)C2=O)cc1 (stereo unspecified),9%,2%,4%,5%,7%,28%
c1coc(-c2cnc3ccccc3n2)c1,.,-22%,.,.,.,31%
CCOC(=O)c1c(S(=O)(=O)NCCCc2ccco2)c(C)n(C)c1C,.,1%,.,28µM*,3%,35%
CCOC(=O)C1CCN(C(=O)Nc2ccc3c(c2)nc(C)n3C)CC1,15%,6%,-14%,2%,8%,0%
COc1ccc(CC(=O)OCC(=O)NCc2ccco2)cc1OC,5%,8%,-3%,40µM*,16%,-4%
Cc1ccc2cc(CN(C(=O)c3ccc4c(c3)OCO4)C3CC3)c(N(C)C)nc2c1,.,.,.,.,.,2%
Cc1ccc(C(c2c(C)n(C)n(-c3ccccc3)c2=O)c2c(C)n(C)n(-c3ccccc3)c2=O)s1,?,-8%,?,25µM*,-22%,-12%
SMILES,Marburg entry inh,RE007 growth inh,Lassa entry inh,Sm TGR inh,HCV inhibitor,FMDV antiviral
CC(=O)c1ccc(NC(=O)c2ccc(-c3ccc(Cl)cc3)o2)cc1,.,.,-1%[46.1 µM],40µM*,.,18%
COc1ccc(NC(=O)N2CCN(c3ccc([N+](=O)[O-])cc3)CC2)cc1OC,?,-16%,?,8%,10µM*,-28%
Cc1cccc(OCC(=O)Nc2ccc3c(c2)nc(CCN2CCC(C)CC2)n3C)c1,.,-10%,.,96%,?,-16%
CCOc1ccc2nc(NC(=O)c3ccc(OCC4CCCO4)cc3)sc2c1 (stereo unspecified),-30%[46.1 µM],-13%,-14%,-2%,4µM*,18µM*
O=C(c1cc2ccccc2o1)N1CCN(S(=O)(=O)c2ccc(F)c(F)c2F)CC1,.,11%,.,-4%,2%,-25%
FC(F)(F)c1ccc(C2Nc3cccc4cccc(c34)N2)cc1,?,16%,0%[46.1 µM],20µM*,15%,-16%
COc1ccccc1N1CCN(C(=O)CCc2c(C)nn(-c3ccc(N4CCCC4)nn3)c2C)CC1,.,.,-3%[46.1 µM],0%,.,-26%
COc1cc2c(cc1OC)CN(c1nc(CN3CCCCC3)nc3sc4c(c13)CCCC4)CC2,?,8%,?,-1%,22µM*,-7%
COc1cc2c(cc1OC)C(Cc1ccc(O)c(Oc3ccc(C[C@H]4c5cc(OC)c(OC)cc5CCN4C)cc3)c1)N(C)CC2 (stereo partly specified),.,.,.,.,-2%,.
O=c1c(-c2cc(F)cc(F)c2)nc2cnc(Nc3ccccc3)nc2n1C[C@H]1CCCO1,.,.,.,.,.,-13%
CCn1c(C(=O)NCc2ccccc2Br)cc2oc3ccccc3c21,?,.,.,-9%,.,-1%
COc1cc(C2Nc3cccc4cccc(c34)N2)cc(OC)c1O,?,-20%,-25%,?,?,.
CN(C)C=Nc1nc2ccccc2nc1N1CCCC1,1%[46.1 µM],?,.,40µM*,-11%,6%
O=C(c1cc2nc(-c3ccco3)cc(C(F)(F)F)n2n1)N1CCN(c2ccc(F)cc2)CC1,?,6%,?,-24%,?,.
O=C1CN(C(=O)CNCc2ccccc2Cl)c2ccccc2N1,3%[46.1 µM],4%,13%,?,-4%,36%
Oc1cc2c(cc1O)C(c1ccccc1)CNCC2 (stereo unspecified),16µM*!,-12%[18.4 µM],?,.,-23%,-12%

# Screens deposited in PubChem BioAssay by National Center for Advancing Translational Sciences (NCATS).
